ELG1 DNA repair: inhibitors of ELG1-dependent DNA repair in HEK293T cells. HEK293T ELG1-luciferase reporter, luminescence, 16 h; DNA damage induced by 5-fluorouridine. Potency, µM (doses to about 46.1 µM), actives largely listed as inhibitors. 2.3% of 330,000 active. AID 504467; also: nearly all actives have a fitted effect of over 55% in size
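5-Fluorouridine DNA damage + compound/DMSO, 2,000 cells/well, 16 h, 37 °C/5% CO2. ONE-Glo, 30 min RT, luminescence. Readout = decrease in reporter signal.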
Rab9 prom act: Rab9 promoter activation | 2.8% of 320,000 active | Potency, µM (series often up to 9.22 µM), most hits filed as activators | Huh7 Rab9 promoter-luciferase reporter, luminescence, 24 h; also: nearly all actives have a fitted effect of over 60% in size
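Cells were plated at 1500 per well in reduced-serum medium with 10% FBS and left 2 h. Compound in DMSO was then added for 24 h at 37 °C. Reporter signal was read by luminescence after 10 min with luciferase detection reagent.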
FLuc counter: firefly luciferase modulation, counter-screen for miR-21 project; AID 588342; Potency, µM (highest dose often 57.5 µM), usual class: inhibitors; P08659; purified FLuc, Km substrates, luminescence inhibition; 6.9% of 360,000 active; also: nearly all actives have a fitted effect of over 55% in size
Target sequence (P08659 whole entry, looked up): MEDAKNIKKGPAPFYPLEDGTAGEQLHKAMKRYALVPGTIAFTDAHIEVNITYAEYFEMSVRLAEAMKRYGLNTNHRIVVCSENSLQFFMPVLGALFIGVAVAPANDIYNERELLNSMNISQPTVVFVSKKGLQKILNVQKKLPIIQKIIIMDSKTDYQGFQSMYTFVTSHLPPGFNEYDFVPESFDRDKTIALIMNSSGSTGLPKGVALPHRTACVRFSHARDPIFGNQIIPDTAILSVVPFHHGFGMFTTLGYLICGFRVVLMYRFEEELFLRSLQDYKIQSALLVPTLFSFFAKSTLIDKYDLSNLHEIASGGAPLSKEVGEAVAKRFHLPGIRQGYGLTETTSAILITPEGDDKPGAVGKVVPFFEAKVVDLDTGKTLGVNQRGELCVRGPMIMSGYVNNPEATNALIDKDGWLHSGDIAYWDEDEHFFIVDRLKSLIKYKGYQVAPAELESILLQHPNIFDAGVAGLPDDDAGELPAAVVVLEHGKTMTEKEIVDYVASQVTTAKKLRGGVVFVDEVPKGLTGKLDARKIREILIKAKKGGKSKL
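Biochemical qHTS of compounds, final roughly 60 µM downward over six points, against 10 nM purified firefly luciferase using Km concentrations of substrates (10 uM D-luciferin, 10 uM ATP) in Tris acetate pH 7.5 buffer; luminescence output.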
ELG1 genotoxic: genotoxicity induction in ELG1-luciferase HEK293T cells; 1.3% of 330,000 active; Potency, µM (series often up to 46 µM), actives largely listed as activators; HEK293T ELG1-luciferase reporter, luminescence, 16 h; also: nearly all actives have a fitted effect of over 60% in size
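Reporter readout depends on ELG1 protein level, which increases with genetic stress. After 16 hr compound exposure at 37 °C, luciferase activity was quantified using ONE-Glo.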
SMN2 splice up: enhancers of SMN2 splice variant expression. HEK293 SMN2-luciferase splicing reporter, luminescence, 30-36 h. Potency, µM (top dose mostly 46.1 µM), hits mostly activators. 2.8% of 210,000 active; also: nearly all actives have a fitted effect of over 55% in size
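qHTS luciferase splicing reporter: luminescence rises when SMN2 exon 7 is included in transfected HEK293 cells. Compound exposure lasted 30-36 h at 37C, with 4.5 mM final sodium butyrate as control, followed by a ONE-Glo read.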
NPC1 prom act: activates the NPC1 promoter; Huh7 NPC1 promoter luciferase reporter, 24 h; Potency, µM (titrated, usually from 9.22 µM), usual class: activators; 2.4% of 320,000 active; AID 485313; also: nearly all actives have a fitted effect of over 60% in size
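Luminescence from an NPC1 promoter-driven luciferase reporter in stably transfected Huh7 cells was measured after 24 h compound treatment at 37 °C, followed by 10 min ambient incubation with luciferase detection reagent.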
Hits are given with their value; i = inactive; ? = inconclusive; nt = no result given; [ ] = dose if it differs, or a comment. Only some compounds are listed: those with a hit (about 9.4% of all), similar ones and a draw of the others. Calls follow the shape of the dose curve; as a rule, active = well fitted curve in the direction sought with a large enough effect; inconclusive = small, poorly fitted or top-dose-only effect, or another doubt; inactive = no such curve, though single readings can be large; an effect the other way counts as inactive or inconclusive.

SMILES | ELG1 DNA repair | Rab9 prom act | FLuc counter | ELG1 genotoxic | SMN2 splice up | NPC1 prom act
O=[N+]([O-])c1ccc2nc(NS(=O)(=O)c3ccccc3[N+](=O)[O-])sc2c1 | ? | i | 10.7µM | i | nt | ?
CSc1nsc2nc(=O)c(/C=C3\C(C)=Nc4ccc(C)cc43)c(N)n12 | ? | i | 13.5µM | i | i | i
CCN(c1cc(C)cc(C)c1)S(=O)(=O)c1nnc(NC(=O)c2ccccc2C)s1 | nt | nt | i | nt | nt | nt
CCOC(=O)C1CCN(Cc2ccc(OCc3ccccc3)cc2)CC1 | i | i | i | i | nt | i
O=C(CCn1c(=O)sc2ccccc21)Nc1nccs1 | ? | i | 13µM | ? | i | i
COCCn1c(C)cc(O)c(C(c2ccccc2OC)N2CCN(c3ccccc3)CC2)c1=O (stereo not given) | nt | nt | i | nt | nt | nt
Cc1nc(NCCc2ccc(S(N)(=O)=O)cc2)c2c(C)c(C)sc2n1 | 13µM | i | i | i | i | i
O=c1oc2ccccc2n1CSc1nc2ccccc2s1 | ? | 4µM | 12µM | ? | i | 2.8µM
Brc1cccc(-c2nnc(SCc3nc4ccccc4[nH]3)o2)c1 | i | i | i | i | i | i
CCN(CC)c1ccc(N=Nc2ncn[nH]2)cc1 | ? | 2.82µM | 12µM | ? | 12.6µM | 2.82µM
Cc1c(C(=O)OCCOc2ccccc2)[nH]c2c1C(=O)CCC2 | ? | ? | 0.95µM | ? | 3.5µM | 4.5µM
COc1ccc(-c2csc(Nc3cccnc3)n2)cc1OC | ? | i | 2.4µM | i | i | i
O=C(O)CCc1ccc(-c2ccc(Br)cc2)o1 | ? | i | 15.1µM | i | i | i
Cc1ccc(S(=O)(=O)Nc2ccc3c(c2)c(C(=O)OC(C)C)c(C)n3S(=O)(=O)c2ccc(C)cc2)cc1 | nt | nt | i | nt | i | nt
Cc1ccccc1Cn1c(CN2CCc3ccccc3C2)nc2c1c(=O)n(C)c(=O)n2C | 13µM | i | i | i | i | i
Cc1cccc(NC(=O)/C(C#N)=C/c2ccccc2Cl)n1 | i | i | 6µM | i | nt | i
O=C(O)c1cc(-c2ccc(-c3ccc(-c4cc(C(=O)O)c5cc(Cl)ccc5n4)cc3)cc2)nc2ccc(Cl)cc12 | nt | nt | nt | nt | i[9.22 µM] | nt
CC1CCc2sc(C(=O)NCc3ccc(F)cc3)cc2C1 (stereo not given) | ? | i | ? | i | i | i
O=C(CSc1nnc(Nc2ccccc2)s1)NCc1ccco1 | ? | i | ? | i | i | i
CC(NC(=O)c1ccco1)C(=O)Nc1nccs1 (stereo not given) | i | nt | nt | i | nt | nt
CCCCC(=O)Nc1cccc(-c2cn3ccsc3n2)c1 | i | i | 15µM | i | i | i
Cc1c(C(=O)NCc2cccc(Cl)c2)sc2ncnc(N(C)C3CCCCC3)c12 | nt | nt | i | nt | nt | nt
C=CCNCCCCOc1ccc(OCc2ccccc2)cc1 | ? | ? | 16.9µM | 13µM | i | ?
CCOc1ccccc1C(=O)Nc1ccc(S(=O)(=O)N2CCOCC2)cc1 | i | i | i | i | i | i
CC1CCN(S(=O)(=O)c2cn(CC(=O)Nc3ccc(F)c(Cl)c3)c(=O)c3ccccc23)CC1 | nt | nt | i | nt | i | nt
SMILES | ELG1 DNA repair | Rab9 prom act | FLuc counter | ELG1 genotoxic | SMN2 splice up | NPC1 prom act
COc1ccc(N2CCN(C(=O)C(C)n3c(=O)cc(C(F)(F)F)c4c(C)nn(C)c43)CC2)cc1 (stereo not given) | nt | nt | i | nt | nt | nt
Cc1cc(NC(=O)CSc2nc3c(sc4ccccc43)c(=O)n2CCc2ccccc2)n[nH]1 | ? | i | i | ? | i | i
COc1ccc(/C=C2\SC(=S)N(CC(=O)N3CCN(C)CC3)C2=O)cc1 | i | i | 11µM | i | nt | i
O=C(/C=C\Nc1ccccc1Br)c1ccc2c(c1)OCO2 | ? | 0.447µM | 0.0849µM | ? | 3.16µM | ?
O=C(NCc1ccccc1)Nc1cccn(Cc2ccccc2F)c1=O | i | i | 12µM | i | i | i
COc1cccc(Cn2c(=O)c(-c3cccs3)nc3cnc(N4CCN(C)CC4)nc32)c1 | nt | nt | nt | nt | i | nt
Cc1ccc2oc(=O)c3cc(C(=O)Nc4ccc(C)c(F)c4)sc3c2c1 | nt | nt | i | nt | i | nt
Nc1c(Cl)ncnc1NCCc1ccc(O)cc1 | 10.3µM | i | i | i | nt | i
Cc1ccc(-n2cccc2/C=C2/C(=N)N3C(=NC2=O)SN=C3S(C)(=O)=O)cc1Cl | ? | i | i | i | i | i
c1cc2c(cn1)cnc1cscc12 | 8.2µM | i | i | i | i | i
N#CCSc1nc(-c2ccccc2)nc2ccccc12 | ? | i | ? | i | nt | i
CCOC(=O)N1CCN(C(=O)c2ccc3c(=O)n(Cc4ccccc4)c(=S)[nH]c3c2)CC1 | i | i | i | i | i | i
COc1ccc(-c2ccc(SCC(=O)N3CCCC3)nn2)cc1OC | i | i | ? | i | i | i
Cc1oc(-c2ccc(-c3ccccc3)cc2)nc1CN1CCN(CC(=O)N(C)C)CC1 | ? | ? | 5.4µM | ? | nt | ?
CCCCS(=O)(=O)c1oc(-c2ccc(F)cc2)nc1S(=O)(=O)c1ccccc1 | nt | nt | i | nt | i | nt
Cc1cc(C(F)F)n2nc(C(=O)Nc3sc4c(c3C(N)=O)CCC4)nc2n1 | ? | i | 12µM | i | i | i
COc1ccc(Br)c(-c2nnc(CS(=O)(=O)c3ccccc3)o2)c1 | ? | 2.82µM | 19µM | ? | nt | ?
Cc1cc(C)c2nc(-c3ccncc3)cc(C(=O)N3CCN(Cc4ccccc4Cl)CC3)c2c1 | ? | i | 15µM | i | nt | i
CCCCn1nc(C(=O)NCC(c2cccs2)N2CCOCC2)c2ccccc2c1=O (stereo not given) | 18.3µM | i | i | i | nt | i
COc1cccc(C(=O)COC(=O)c2cccs2)c1 | ? | i | 0.48µM | ? | nt | ?
CC(=O)c1cccc(NC(=O)CCCSc2ccccc2)c1 | i | i | ? | i | nt | i
CCN(CCn1cccn1)C(=O)c1cc(COc2ccc(F)c(F)c2)on1 | ? | i | ? | i | nt | i
Cc1csc(Nc2ccccc2)n1 | ? | ? | ? | ? | i | i
CCOC(=O)N1CCN(C(=O)CSCC(=O)Nc2nc(-c3ccc(Cl)s3)cs2)CC1 | 16µM | i | i | i | i | i
Cc1cc(C)cc(-n2cnc3cc(C(=O)NCCc4ccccc4)ccc32)c1 | nt | nt | i | nt | nt | nt
O=C(Nc1ccc(F)c(Cl)c1)N1CCN2CCCCC2C1 (stereo not given) | nt | nt | i | nt | nt | nt
CC(=O)Nc1cccc(-c2csc(Nc3ccc(Cl)cn3)n2)c1 | ? | 3.2µM | 2.4µM | ? | 11µM | 2µM
CCC(=O)N(CC)C1=C(O)c2ccccc2C(=O)C1=O | i | i | ? | i | i | i
CCc1ccc2nc(N(CCN(C)C)C(=O)c3ccc4ncsc4c3)sc2c1 | ? | 1.8µM | 13µM | 3.7µM | nt | 2.8µM
O=C(CCc1nnc2n(Cc3ccc(F)cc3)c(=O)c3ccccc3n12)NCCN1CCOCC1 | i | i | i | i | nt | i

Source: PubChem
